Test results: PubChem BioAssay (Tox21)
Active and inactive are the calls of the source. Calls come from the whole dose curve; as a rule, active = well fitted activation curve with a large enough effect in the repeat runs; inconclusive = weak or mixed curves; inactive = flat fitted curve, though single readings scatter.

test: A CellTox Green Cytotoxicity Assay to monitor cytotoxicity in HEK293 cells - 0 hour (AID 1224869); details: CellTox Green fluorescence; series mostly up to 76.8 µM; cytotoxicity: at the top concentration; note: nearly all actives have a fitted effect of over 50% in size
Source text: National Center for Advancing Translational Sciences [NCATS]
NIH Chemical Genomics Center [NCGC]
U.S. Environmental Protection Agency [EPA]
National Institutes of Environmental Health Sciences [NIEHS]
National Toxicology Program [NTP]
Cell-based models are critical for drug discovery. Determining the natural cytotoxic effects resulting from test compounds is an essential research activity. A CellTox Green Cytotoxicity Assay to monitor cytotoxicity in real time of continues cell culture during 40 hours of the compound treatment was used to screen Tox21 10K library compounds in Hek293 cells. CellTox Green Cytotoxicity Assay is a nonlytic, homogeneous, biofluorescent method to measure cytotoxicity in cell culture after experimental manipulation. The assay system uses a proprietary asymmetric cyanine dye that is excluded from viable cells but preferentially stains the dead cell's DNA. […] Viable cells produce no appreciable increases in fluorescence. Therefore, the fluorescence signal produced by the binding interaction with dead cell DNA is proportional to cytotoxicity.
The mixture of Hek293 cell suspension and reagents were dispensed at 600cells/6 ul/well in 1536-well tissue culture treated black solid bottom plates using a Multidrop dispenser. After the assay plates were incubated at a 37 C/5% CO2 incubator for 5 hours, 23 nL of compounds dissolved in DMSO, positive and negative controls was transferred to the assay plate by a pintool work station. The plates were incubated at 37 C for 40 hours. The fluorescence intensity were measured at 0h, 8h, 16h, 24h, 32h and 40h time points using ViewLux plate reader during compound treatment.
% is set by controls: 0 for no effect and ±100 for the full control effect.

SMILES | cytotoxicity | Potency
CCCOc1ccc(S(=O)(=O)N2CCN(CC)CC2)cc1-c1nc2c(CC)n(Cc3ccccn3)nc2c(=O)[nH]1 | -6.29% (inactive) | 
Cc1cc2nc3ccc(=[N+](C)C)cc-3sc2cc1N | -15.8% [at 35.3 µM] (inactive) | 
CC(C)CCCC(=O)O | -0.771% (inactive) | 
CSc1ccc(Oc2ccc(S(N)(=O)=O)cc2CN(C)C)cc1C | -4.98% (inactive) | 
[O]=[Bi] | -1.07% [at 6.97 µM] (inactive) | 
CCOC(=O)C(C)Oc1ccc(Oc2nc3ccc(Cl)cc3o2)cc1 (stereo not given) | 0.0727% (inactive) | 
COc1cc2ncnc(Nc3ccc(F)c(Cl)c3)c2cc1OCCCN1CCOCC1 | 3.79% [at 35.3 µM] (inactive) | 
COc1ccc([C@@H]2Sc3ccccc3NC(=O)[C@@H]2O)cc1 | 0.312% [at 35.3 µM] (inactive) | 
CCCC(=O)O[C@]1(C(=O)COC(=O)CC)CC[C@H]2[C@@H]3CCC4=CC(=O)CC[C@]4(C)[C@H]3[C@@H](O)C[C@@]21C | -7.53% [at 15.8 µM] (inactive) | 
CCCCC(CC)COC(=O)COc1ccc(Cl)cc1C (stereo not given) | 1.42% (inactive) | 
CCOC(=O)[C@@H](C)Oc1ccc(Oc2nc3ccc(Cl)cc3o2)cc1 | -2.26% (inactive) | 
CC1(C)O[C@@H]2C[C@H]3[C@@H]4CCC5=CC(=O)C=C[C@]5(C)[C@H]4[C@@H](O)C[C@]3(C)[C@]2(C(=O)CO)O1 | 1.68% [at 35.3 µM] (inactive) | 
CC(C)CCCCCCOC(=O)CCCCC(=O)OCCCCCCC(C)C | 0.759% (inactive) | 
C/C=C(\C)C(=O)OCCC(C)CCC=C(C)C (stereo not given) | -16.8% (inactive) | 
Cc1cc(C(=C2C=CC(=Nc3ccc(S(=O)(=O)O)cc3S(=O)(=O)O)C=C2)c2ccc(Nc3ccc(S(=O)(=O)O)cc3)cc2)ccc1N | -9.15% [at 35.3 µM] (inactive) | 
CCc1nn(CCCN2CCN(c3cccc(Cl)c3)CC2)c(=O)n1CCOc1ccccc1 | -11.4% [at 35.3 µM] (inactive) | 
O=C(CCCCCCC(=O)Nc1ccccc1)NO | -3.94% [at 35.3 µM] (inactive) | 
CC(C)c1nnc2ccc(-c3ocnc3-c3cc(F)ccc3F)cn12 | -2.97% (inactive) | 
COC(=O)c1cc(S(N)(=O)=O)ccc1OC | 0.561% [at 35.3 µM] (inactive) | 
CC(C)(C)C(=O)C(Oc1ccc(Cl)cc1)n1ccnc1 (stereo not given) | -0.841% [at 35.3 µM] (inactive) | 

SMILES | cytotoxicity | Potency
CC1=C(C=O)C(C)(C)CCC1 | -0.886% (inactive) | 
Cn1c(=O)c2c(ncn2CC(=O)O)n(C)c1=O | -5.87% [at 35.3 µM] (inactive) | 
CCc1cccc(N(C)C(N)=Nc2cccc3ccccc23)c1 | 1.8% [at 35.3 µM] (inactive) | 
CCC(=O)OC/C=C/c1ccccc1 |  | inactive
CNC(=O)N(c1ccccc1)c1ccccc1 | 1.19% (inactive) | 
O=C(O)c1ccccc1NCCc1ccccc1 | 5.62% [at 35.3 µM] (inactive) | 
O=[N+]([O-])c1cccc(S(=O)(=O)NCCNS(=O)(=O)c2cccc([N+](=O)[O-])c2)c1 | 5.03% [at 35.3 µM] (inactive) | 
O=C(O)c1c(O)c(-c2ccccc2)nc2ccccc12 | -1.99% [at 35.3 µM] (inactive) | 
C[Si]1(C)O[Si](C)(C)O[Si](C)(C)O1 | 1.87% (inactive) | 
Cc1oncc1C(=O)Nc1ccc(C(F)(F)F)cc1 |  | inactive
CCOC(=O)N1CCC(n2c(=O)[nH]c3cc(Cl)ccc32)CC1 | -3.23% [at 35.3 µM] (inactive) | 
COc1ccc(C(=O)c2cccc(O)c2)c(OC)c1 | -12.2% (inactive) | 
c1ccc(COCc2ccccc2)cc1 | -0.874% (inactive) | 
Cc1nc2ccccc2s1 | 11.4% (inactive) | 
NC(=O)N(O)[C@@H]1C=C[C@H](Oc2cccc(Oc3ccc(F)cc3)c2)C1 | 0.404% (inactive) | 
CC(C)C(=O)O | -8.18% (inactive) | 
O=S1OCCO1 | -0.631% (inactive) | 
CCCCCCCCCCCC[N+](C)(C)CCCS(=O)(=O)[O-] | 8.77% (inactive) | 
C/C=C/C=C/CCCCCCCO | 0.217% (inactive) | 
CCCc1c(OCCCOc2ccc(OCC(=O)O)cc2)ccc(C(C)=O)c1O | -13.1% (inactive) | 
